Test [1] concerns the target Dual specificity protein kinase CLK3 (Homo sapiens) (UniProt P49761). The following applies: at 1 µM.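 Note: each value is the mean inhibition of CLK3.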
For test [2], the target named is Dual specificity tyrosine-phosphorylation-regulated kinase 1A (Homo sapiens) (UniProt Q13627). Conditions: at 0.1 µM.
Test [3] shares this target. Conditions: at 1 µM.
Test [4] has as its target Dual specificity tyrosine-phosphorylation-regulated kinase 1B (Homo sapiens) (UniProt Q9Y463). Conditions: at 0.1 µM.
For test [5] the target is unchanged. The following applies: at 1 µM.
For test [6], the target named is T1, Dual specificity tyrosine-phosphorylation-regulated kinase 2 (Homo sapiens) (UniProt Q92630).
T1 sequence (whole entry): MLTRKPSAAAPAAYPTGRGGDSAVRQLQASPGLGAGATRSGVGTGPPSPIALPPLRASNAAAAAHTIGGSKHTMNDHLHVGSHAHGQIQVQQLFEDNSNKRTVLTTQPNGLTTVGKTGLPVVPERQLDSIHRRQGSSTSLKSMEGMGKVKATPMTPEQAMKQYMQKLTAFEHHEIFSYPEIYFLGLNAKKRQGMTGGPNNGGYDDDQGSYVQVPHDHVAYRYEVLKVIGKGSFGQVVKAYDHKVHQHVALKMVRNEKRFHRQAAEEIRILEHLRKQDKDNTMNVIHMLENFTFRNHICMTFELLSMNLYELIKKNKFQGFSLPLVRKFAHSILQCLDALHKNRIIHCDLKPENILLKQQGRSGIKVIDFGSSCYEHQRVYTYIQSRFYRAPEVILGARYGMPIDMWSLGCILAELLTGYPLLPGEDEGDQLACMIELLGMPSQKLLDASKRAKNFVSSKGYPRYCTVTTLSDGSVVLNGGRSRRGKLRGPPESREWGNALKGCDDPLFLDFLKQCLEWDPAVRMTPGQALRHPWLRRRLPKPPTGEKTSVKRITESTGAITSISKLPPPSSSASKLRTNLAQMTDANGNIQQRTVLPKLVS
The following applies: at 0.1 µM.

The target of test [7] is T1, Dual specificity tyrosine-phosphorylation-regulated kinase 2 (Homo sapiens). Conditions: at 1 µM.
Test [8] deals with Glycogen synthase kinase-3 alpha (Homo sapiens) (UniProt P49840). Conditions: at 0.1 µM.
For test [9] the target is unchanged. The following applies: at 1 µM.
For test [10], the target named is Glycogen synthase kinase-3 beta (Homo sapiens) (UniProt P49841). Conditions: at 0.1 µM.
Test [11] has the same target. Conditions: at 1 µM.
Test [12] deals with Homeodomain-interacting protein kinase 1 (Homo sapiens) (UniProt Q86Z02). Conditions: at 0.1 µM.
For test [13] the target is unchanged. Conditions: at 1 µM.
Test [14] addresses T2, Homeodomain-interacting protein kinase 4 (Homo sapiens) (UniProt Q8NE63).
T2 sequence (whole entry): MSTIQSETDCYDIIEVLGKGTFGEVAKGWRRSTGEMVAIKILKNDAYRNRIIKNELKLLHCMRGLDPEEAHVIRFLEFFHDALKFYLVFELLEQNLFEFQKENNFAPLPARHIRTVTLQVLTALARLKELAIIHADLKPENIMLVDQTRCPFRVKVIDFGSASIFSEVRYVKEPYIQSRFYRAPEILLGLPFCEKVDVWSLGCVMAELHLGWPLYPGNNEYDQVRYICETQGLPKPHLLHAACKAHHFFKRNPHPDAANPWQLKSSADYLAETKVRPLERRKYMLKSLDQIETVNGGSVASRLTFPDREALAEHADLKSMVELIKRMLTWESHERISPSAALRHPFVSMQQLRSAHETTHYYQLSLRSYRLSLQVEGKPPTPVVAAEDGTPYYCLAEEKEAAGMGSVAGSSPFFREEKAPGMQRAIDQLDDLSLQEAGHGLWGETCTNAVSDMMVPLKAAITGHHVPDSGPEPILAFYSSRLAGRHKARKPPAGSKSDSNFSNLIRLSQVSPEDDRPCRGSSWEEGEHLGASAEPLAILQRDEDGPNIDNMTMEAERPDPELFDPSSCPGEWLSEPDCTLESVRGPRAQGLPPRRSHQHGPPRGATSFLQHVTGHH
Conditions: at 0.1 µM.

In test [15] the target is T2, Homeodomain-interacting protein kinase 4 (Homo sapiens). The following applies: at 1 µM.
The target in test [16] is Mitogen-activated protein kinase 9 (Homo sapiens) (UniProt P45984). Conditions: at 0.1 µM.
The target is the same in test [17]. The following applies: at 1 µM.
Test [18] has as its target Mitogen-activated protein kinase 1 (Homo sapiens) (UniProt P28482). Conditions: at 0.1 µM.
Test [19] has the same target. The following applies: at 1 µM.
The target of test [20] is Mitogen-activated protein kinase 3 (Homo sapiens) (UniProt P27361). The following applies: at 0.1 µM.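 Note: each value is a mean inhibition figure.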

Structures are written as SMILES.

Mitogen-activated protein kinase 1 (Homo sapiens), sequence (P28482 whole entry): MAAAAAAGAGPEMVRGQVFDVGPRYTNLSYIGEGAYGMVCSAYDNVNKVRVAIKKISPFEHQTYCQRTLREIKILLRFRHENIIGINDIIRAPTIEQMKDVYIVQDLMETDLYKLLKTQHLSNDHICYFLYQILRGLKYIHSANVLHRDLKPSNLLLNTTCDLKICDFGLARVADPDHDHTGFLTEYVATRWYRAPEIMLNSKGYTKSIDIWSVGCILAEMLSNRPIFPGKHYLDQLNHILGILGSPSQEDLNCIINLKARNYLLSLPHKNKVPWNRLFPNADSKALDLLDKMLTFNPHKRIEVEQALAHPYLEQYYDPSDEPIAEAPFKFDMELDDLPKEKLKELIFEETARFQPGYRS
Glycogen synthase kinase-3 alpha (Homo sapiens), sequence (P49840 2-483 limits assumed): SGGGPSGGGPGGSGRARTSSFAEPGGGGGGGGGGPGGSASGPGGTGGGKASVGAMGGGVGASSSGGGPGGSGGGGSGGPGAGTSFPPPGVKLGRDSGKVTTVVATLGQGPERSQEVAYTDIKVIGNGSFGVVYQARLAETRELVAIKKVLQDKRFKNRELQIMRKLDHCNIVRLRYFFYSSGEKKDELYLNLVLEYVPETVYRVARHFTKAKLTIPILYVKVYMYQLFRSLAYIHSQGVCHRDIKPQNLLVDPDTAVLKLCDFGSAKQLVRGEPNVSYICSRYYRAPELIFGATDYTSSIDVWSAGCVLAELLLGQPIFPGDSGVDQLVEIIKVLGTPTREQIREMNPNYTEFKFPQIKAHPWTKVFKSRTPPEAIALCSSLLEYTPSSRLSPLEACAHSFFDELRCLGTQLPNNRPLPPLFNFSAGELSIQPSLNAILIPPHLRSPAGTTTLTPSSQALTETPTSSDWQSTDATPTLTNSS
Mitogen-activated protein kinase 3 (Homo sapiens), sequence (P27361 whole entry): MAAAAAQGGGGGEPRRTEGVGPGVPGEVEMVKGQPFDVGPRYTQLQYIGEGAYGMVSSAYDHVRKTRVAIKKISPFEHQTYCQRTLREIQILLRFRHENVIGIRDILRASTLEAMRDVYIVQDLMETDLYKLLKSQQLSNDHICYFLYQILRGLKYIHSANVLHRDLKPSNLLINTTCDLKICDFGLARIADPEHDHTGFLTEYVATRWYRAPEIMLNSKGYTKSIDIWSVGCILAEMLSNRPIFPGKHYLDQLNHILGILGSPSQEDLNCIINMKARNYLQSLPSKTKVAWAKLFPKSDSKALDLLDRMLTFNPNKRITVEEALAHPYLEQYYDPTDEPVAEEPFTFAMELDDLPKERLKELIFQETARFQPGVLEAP
Dual specificity protein kinase CLK3 (Homo sapiens), sequence (P49761 whole entry, looked up): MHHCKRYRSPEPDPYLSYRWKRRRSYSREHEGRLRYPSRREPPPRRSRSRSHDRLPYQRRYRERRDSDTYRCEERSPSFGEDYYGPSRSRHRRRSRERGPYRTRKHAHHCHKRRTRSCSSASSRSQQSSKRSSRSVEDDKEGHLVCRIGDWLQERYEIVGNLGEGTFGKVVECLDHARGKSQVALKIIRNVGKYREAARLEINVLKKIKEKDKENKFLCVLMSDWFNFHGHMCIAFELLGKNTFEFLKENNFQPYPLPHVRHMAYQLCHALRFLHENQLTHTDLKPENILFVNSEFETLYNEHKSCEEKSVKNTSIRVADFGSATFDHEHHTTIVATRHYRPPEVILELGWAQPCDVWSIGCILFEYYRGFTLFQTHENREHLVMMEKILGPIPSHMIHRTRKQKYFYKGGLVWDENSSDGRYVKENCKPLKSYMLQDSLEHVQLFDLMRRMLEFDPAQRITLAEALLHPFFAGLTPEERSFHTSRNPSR
Mitogen-activated protein kinase 9 (Homo sapiens), sequence (P45984 whole entry, looked up): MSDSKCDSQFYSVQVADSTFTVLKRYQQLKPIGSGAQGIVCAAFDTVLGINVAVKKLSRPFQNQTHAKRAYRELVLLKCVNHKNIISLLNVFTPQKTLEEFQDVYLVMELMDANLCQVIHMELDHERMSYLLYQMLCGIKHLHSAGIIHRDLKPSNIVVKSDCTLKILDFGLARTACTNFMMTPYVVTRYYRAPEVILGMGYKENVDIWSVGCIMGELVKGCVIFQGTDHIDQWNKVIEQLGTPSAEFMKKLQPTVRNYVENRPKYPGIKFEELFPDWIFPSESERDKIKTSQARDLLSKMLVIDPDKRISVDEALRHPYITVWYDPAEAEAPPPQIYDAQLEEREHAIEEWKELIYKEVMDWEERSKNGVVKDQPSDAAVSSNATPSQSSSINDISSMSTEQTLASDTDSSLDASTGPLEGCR
Dual specificity tyrosine-phosphorylation-regulated kinase 1B (Homo sapiens), sequence (Q9Y463 whole entry, looked up): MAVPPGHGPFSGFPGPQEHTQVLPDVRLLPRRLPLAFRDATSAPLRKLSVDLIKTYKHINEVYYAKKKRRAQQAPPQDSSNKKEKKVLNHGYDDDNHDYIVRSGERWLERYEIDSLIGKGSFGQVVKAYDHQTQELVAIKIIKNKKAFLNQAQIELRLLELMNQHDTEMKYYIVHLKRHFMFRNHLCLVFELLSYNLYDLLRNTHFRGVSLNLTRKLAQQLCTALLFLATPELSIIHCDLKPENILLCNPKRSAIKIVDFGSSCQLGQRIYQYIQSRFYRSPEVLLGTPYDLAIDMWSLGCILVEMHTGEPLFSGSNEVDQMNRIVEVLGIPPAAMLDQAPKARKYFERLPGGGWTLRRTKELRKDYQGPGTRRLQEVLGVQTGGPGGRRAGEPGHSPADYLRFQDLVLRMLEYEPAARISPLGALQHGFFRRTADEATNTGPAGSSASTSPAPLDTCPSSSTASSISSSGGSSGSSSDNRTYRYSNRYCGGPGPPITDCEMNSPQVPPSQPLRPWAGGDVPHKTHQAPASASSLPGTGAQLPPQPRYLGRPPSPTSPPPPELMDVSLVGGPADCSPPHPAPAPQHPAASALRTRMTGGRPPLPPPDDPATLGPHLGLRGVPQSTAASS
Homeodomain-interacting protein kinase 1 (Homo sapiens), sequence (Q86Z02 whole entry, looked up): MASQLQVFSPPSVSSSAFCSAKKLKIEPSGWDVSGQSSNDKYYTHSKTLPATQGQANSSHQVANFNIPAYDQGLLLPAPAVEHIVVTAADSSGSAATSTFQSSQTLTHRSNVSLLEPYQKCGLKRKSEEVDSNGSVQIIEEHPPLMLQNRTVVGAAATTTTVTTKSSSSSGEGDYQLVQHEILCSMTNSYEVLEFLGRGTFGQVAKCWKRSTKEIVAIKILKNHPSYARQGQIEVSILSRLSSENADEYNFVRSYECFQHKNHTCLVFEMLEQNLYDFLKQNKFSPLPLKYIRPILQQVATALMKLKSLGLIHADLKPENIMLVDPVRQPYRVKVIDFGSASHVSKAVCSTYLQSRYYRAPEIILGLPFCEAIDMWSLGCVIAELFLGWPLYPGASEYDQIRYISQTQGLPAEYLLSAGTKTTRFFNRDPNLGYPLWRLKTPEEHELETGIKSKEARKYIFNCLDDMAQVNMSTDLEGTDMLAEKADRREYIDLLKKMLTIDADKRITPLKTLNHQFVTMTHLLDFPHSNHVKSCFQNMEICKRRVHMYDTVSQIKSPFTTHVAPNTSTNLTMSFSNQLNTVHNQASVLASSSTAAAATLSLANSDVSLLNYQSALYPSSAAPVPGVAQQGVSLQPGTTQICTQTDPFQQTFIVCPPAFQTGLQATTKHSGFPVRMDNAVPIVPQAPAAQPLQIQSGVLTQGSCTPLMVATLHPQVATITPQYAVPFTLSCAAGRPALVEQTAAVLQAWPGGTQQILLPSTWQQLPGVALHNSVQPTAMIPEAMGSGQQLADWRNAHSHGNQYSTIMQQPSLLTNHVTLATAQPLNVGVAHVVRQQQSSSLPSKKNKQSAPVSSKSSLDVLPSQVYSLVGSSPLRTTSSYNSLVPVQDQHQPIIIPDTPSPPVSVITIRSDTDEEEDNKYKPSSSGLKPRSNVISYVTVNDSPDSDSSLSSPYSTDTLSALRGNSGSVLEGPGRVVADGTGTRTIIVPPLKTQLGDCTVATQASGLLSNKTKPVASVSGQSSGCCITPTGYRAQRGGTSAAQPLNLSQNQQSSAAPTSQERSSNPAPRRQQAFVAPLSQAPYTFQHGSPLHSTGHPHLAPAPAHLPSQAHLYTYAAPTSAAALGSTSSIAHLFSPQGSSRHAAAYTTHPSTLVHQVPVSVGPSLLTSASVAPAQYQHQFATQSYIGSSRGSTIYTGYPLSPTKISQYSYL
Glycogen synthase kinase-3 beta (Homo sapiens), sequence (P49841 whole entry, looked up): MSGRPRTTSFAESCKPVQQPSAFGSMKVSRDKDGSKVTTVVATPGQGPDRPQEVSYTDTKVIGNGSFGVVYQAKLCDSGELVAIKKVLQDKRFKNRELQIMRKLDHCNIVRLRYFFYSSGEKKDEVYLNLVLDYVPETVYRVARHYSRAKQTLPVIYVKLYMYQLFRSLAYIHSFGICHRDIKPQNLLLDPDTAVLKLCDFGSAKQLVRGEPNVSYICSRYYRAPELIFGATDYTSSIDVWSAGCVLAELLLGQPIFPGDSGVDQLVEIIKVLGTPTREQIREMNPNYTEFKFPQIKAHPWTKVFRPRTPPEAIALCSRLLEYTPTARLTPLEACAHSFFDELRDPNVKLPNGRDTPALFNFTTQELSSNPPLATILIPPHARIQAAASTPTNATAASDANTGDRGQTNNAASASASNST

In the case of `N#Cc1c(NC(=O)c2ccc(F)cc2)sc2c1CCCC2`, the inhibition in [1] is 0.61%; in test [2], 0.28%; in [3], 3.62%; in [4], -0.66%; in [5], 1.05%; in test [6], -0.13%. Besides, the inhibition in test [7] is 0.26%; in test [8], 0.69%; in test [9], 2.28%; in [10] it was -0.51%; in test [11], 3.45%; in test [12], -1.95%. In addition, the inhibition is -1.66% in [13]; -1.19% in test [14]; -0.61% in test [15]; 2.17% in test [16]; 2.49% in [17]; 0.39% in test [18]. Further, the inhibition in test [19] is 1.25%; in test [20], -1.04%.
As for `COc1cc(N2CCN(C(C)C)CC2)ccc1Nc1nc(Nc2ccc(F)cc2C(N)=O)c2cc[nH]c2n1`, the inhibition came to 13.2% in [1]; 45.2% in test [2]; 86.5% in [3]; 49.1% in [4]; 76.6% in test [5]; 5.36% in test [6]. In addition, the inhibition in test [7] was 36.4%; in test [8] it was 3.88%; in test [9], 5.19%; in test [10], 2.71%; in [11], 7.27%; in [12] it was 33.9%. Moreover, the inhibition in [13] is 73.7%; in test [14], 44.8%; in test [15], 75.1%; in test [16], 65.5%; in test [17], 89.1%; in [18] it was 2.91%. Besides, the results for the inhibition in test [19] and in test [20] were 15.3% and 2.87%, respectively.
`CC(C)(CO)CNC(=O)c1ccc2c(c1)/C(=N/Nc1ccc(S(N)(=O)=O)cc1)C(=O)N2`: the inhibition in test [1] was 9.15%; in test [2], -0.06%; in test [3], 7.83%; in test [4], -0.36%; in test [5] it was 1%; in test [6], 0.82%. Moreover, the inhibition in test [7] was 9.64%; in test [8], 23.2%; in [9] it was 65.2%; in [10], 22.4%; in [11], 66.8%; in test [12], -4.78%. For the same molecule, the inhibition was 13.1% in test [13]; -0.55% in [14]; 4.55% in test [15]; -0.59% in test [16]; 8.39% in test [17]; 8.62% in [18]. The inhibition came to 42.1% in test [19] and 1.78% in test [20].
Take `NS(=O)(=O)c1ccc(N/N=C2\C(=O)Nc3ccc4ncccc4c32)cc1`: the inhibition worked out at 15% in test [1]; 18.6% in test [2]; 61.6% in test [3]; 13% in test [4]; 54.8% in test [5]; 6.76% in test [6]. For the same molecule, the inhibition was 35.7% in [7]; 55.3% in [8]; 80.9% in [9]; 53.5% in test [10]; 80.2% in test [11]; 19.7% in test [12]. In addition, the inhibition in [13] turned out to be 64.7%; in test [14], 6.71%; in [15], 40%; in [16], 6.07%; in [17] it was 33.7%; in test [18], 14.9%. For the same molecule, the inhibition in [19] is 55.5%; in [20] it was 6.45%.
For `CC(=O)NCc1cccc(C#Cc2cncnc2Nc2ccc(OCc3cccc(F)c3)c(Cl)c2)c1`, the inhibition is 0.27% in [1]; 1.8% in [2]; 6.71% in test [3]; 0.66% in test [4]; 1.17% in test [5]; 1.17% in test [6]. The inhibition in [7] was -0.66%; in [8] it was 3.24%; in test [9] it was 8.35%; in test [10], 2.82%; in [11], 7.42%; in test [12], -1.17%. Also, the inhibition in test [13] is 0.08%; in [14], -1.54%; in test [15], 2.87%; in test [16], 0.88%; in [17], 0.54%; in test [18], 0.71%. Moreover, the inhibition was 1.78% in test [19] and -0.54% in [20].
Regarding `c1cc(-c2cnn3nc(N4CCOCC4)ccc23)nc(NC2CC2)n1`, the inhibition in [1] was 8.62%; in test [2], 7.48%; in test [3], 40.4%; in test [4] it was 6.08%; in [5], 35.8%; in [6] it was 5.57%. In addition, the inhibition in test [7] came out at 32.8%; in test [8], 4.47%; in test [9], 26.4%; in test [10], 2.95%; in [11] it was 18.2%; in [12], 3.36%. Also, the inhibition came out at 29% in [13]; 4.39% in test [14]; 20.6% in test [15]; 5.03% in [16]; 26.1% in [17]; 1.45% in test [18]. Also, the figures for the inhibition in test [19] and in test [20] were 7.25% and 4.13%, respectively.
Take `Nc1nc(-c2cccc(Cl)c2)c(-c2ccc3ncccc3n2)s1`: the inhibition in test [1] is 3.8%; in [2] it was 6.62%; in test [3], 31.8%; in [4], -0.12%; in test [5], 12.7%; in test [6], 3.16%. The inhibition in test [7] worked out at 5.31%; in [8], 3.74%; in test [9] it was 11.2%; in test [10], 2.21%; in test [11], 7.52%; in test [12], 2.34%. Moreover, the inhibition in test [13] was 6.93%; in [14] it was 2.76%; in [15] it was 13.9%; in [16], 5.19%; in test [17], 13.9%; in test [18], 6.28%. Further, the inhibition in test [19] is 6.55%; in test [20] it was 5.26%.
Take `O=C(Nc1n[nH]c2cc(-c3ccc(F)cc3)ccc12)C1CC1`: the inhibition was determined as 1.03% in test [1]; 3.64% in test [2]; 11% in test [3]; 1.08% in test [4]; 7.73% in test [5]; 2.57% in test [6]. Also, the inhibition is 2.75% in [7]; 3.8% in [8]; 14.7% in test [9]; 2.61% in test [10]; 14.9% in [11]; -2.89% in test [12]. Further, the inhibition in test [13] is 2.09%; in test [14], 0.01%; in [15], 1.78%; in test [16], 2.97%; in test [17], 3.68%; in test [18], 1.79%. In addition, the figures for the inhibition in test [19] and in [20] were 4.65% and 1.72%, respectively.

For the origin of these results see ChEMBL document CHEMBL1961873, “Compounds: GSK PKIS; Assays: Nanosyn kinase panel” (2012).
